# The whole screen tested about 3,400 compounds, of which about 840 (25%) were called active. Roughly 11% stayed inconclusive and do not appear here. Only a sample is shown. Results with a measured potency or affinity are listed apart. Values without a mark were called inactive.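 How the source made its calls: active means fitted half-maximal concentration of signal decrease at or below twice the sample's top tested concentration; inconclusive means flat curve between -70 and -30 percent, or poor fit; inactive means flat within 30 percent, signal rise, or potency above limit.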
# Assay: inhibitors of Toxoplasma growth in IFN-γ-primed HeLa – cell-based, ME49Luc, luciferase, 72 h, dose response (AID 1259418)
# Conditions: T. gondii ME49Luc in IFN-y HeLa, hits give low values, -100% = high-dose IFN-γ control wells; at 19.5 µM unless noted
row,SMILES,max activity
1,COc1cccc(NC(=O)Nc2ccc(-c3nc(-c4cc(C)ccc4C)co3)cc2)c1,10.1% [at 0.16 µM]
2,CN(C)CCO[C@@H]1CN(C(=O)Cc2ccsc2)[C@H]2CCCO[C@@H]12,38.7%
3,Cc1cccc(NC(=O)CN2CCC3(CC2)N=C(c2ccc(Cl)cc2)C(=O)N3)c1,17.4%
4,Cc1[nH]c2ccccc2c1C(=O)C(=O)NC1CC(=O)N(c2cccc(F)c2)C1 (stereo unspecified),13.3% [at 0.35 µM]
5,COc1ccc(C)cc1Nc1nc(-c2ccc(Cl)cc2)nc2ccccc12,-11.5% [at 2.6 µM]
6,Clc1ccc(-c2nc(N3CCc4ccccc43)c3ccccc3n2)cc1,-11.3%
7,COc1ccc2c(c1)NC1(CCN(C(=O)c3ccc(C)c(C)c3)CC1)c1cccn1-2,-9.14% [at 2.6 µM]
8,CCc1ccc(NC(=O)N2CCN(Cc3nc(-c4ccccc4C)oc3C)CC2)cc1,20.1% [at 0.16 µM]
9,Cc1oc(-c2ccccc2)nc1Cn1nnc(-c2nc(-c3ccc(F)c(Br)c3)no2)c1C,9.89%
10,COc1cccc(NC(=O)CN2CCC3(CC2)N=C(c2ccc(Cl)cc2)C(=O)N3)c1,-17.6% [at 1.35 µM]
11,COc1ccc(-c2nc(NCC3CCN(Cc4ccccc4F)CC3)c3ccccc3n2)cc1,-29.4%
12,Cc1cccc(CN2CCC(CNc3nc(-c4ccc(Cl)cc4)nc4ccccc34)CC2)c1,-45.1% [at 0.35 µM]
13,COc1ccc(-c2nc(NCc3ccc(F)cc3)c3ccccc3n2)cc1,18.6% [at 1.35 µM]
14,COc1ccc(-c2nc(NCC3CCN(Cc4ccc(Cl)cc4)CC3)c3ccccc3n2)cc1,14.4% [at 2.6 µM]
15,COc1ccc(-c2nc(NCc3ccc(C)cc3)c3ccccc3n2)cc1,-20.6% [at 5 µM]
16,CSc1ccc(-c2noc(-c3nnn(Cc4nc(-c5ccc(C)cc5)oc4C)c3C)n2)cc1,4.87%
17,COc1cc(C(=O)N2CCC3(CC2)Nc2ccc(C)c(C)c2-n2cccc23)cc(OC)c1OC,7.01% [at 0.16 µM]
18,O=C(C1CCOCC1)N1CC(=O)N2[C@@H](CO)[C@@H](c3ccc(C#CC4CCCCC4)cc3)[C@@H]2C1,25.9% [at 10 µM]
19,Cc1cccc(-c2ccc(C3[C@H]4CNC[C@@H]3N4Cc3cccc(F)c3)cc2)c1 (stereo partly specified),19.8%
20,Fc1cccc(-c2ccc(C3[C@H]4CNC[C@@H]3N4Cc3cncnc3)cc2)c1 (stereo partly specified),50.5%
21,N#C[C@H]1N[C@@H](CO)[C@H]1c1ccc(C#CC2CCCCC2)cc1,49.7%
22,COc1cccc(S(=O)(=O)N2CC[C@@H]3[C@H]2c2cc(C#Cc4cccnc4)ccc2N[C@@H]3CO)c1,31.2% [at 5 µM]
23,O=C(Nc1ccccc1)Nc1ccc(-c2nc(-c3ccccc3)co2)cc1,51.3%

row,SMILES,max activity
1,COc1cccc(-c2nc3c(s2)CN(S(=O)(=O)c2ccc(OC)c(OC)c2)CC3)c1,6.21% [at 10 µM]
2,COc1ccccc1-c1nc(C)c(-c2ccc(SCc3ccc(C)cc3)nn2)s1,-14.3%
3,COc1ccc(C(=O)N2CCC[C@@H]2C(=O)NCCc2csc(-c3ccccc3)n2)cc1,-13.9%
4,CCc1ccc(S(=O)(=O)N2CCc3nc(-c4ccc(OC)cc4)sc3C2)cc1,9.57%
5,CCOc1ccc(CC(=O)N2CCC3(CC2)Nc2ccc(C)c(C)c2-n2cccc23)cc1OCC,-7.59% [at 0.35 µM]
6,CCC(CC)C(=O)N1CCC(C(=O)NCCc2csc(-c3ccccc3)n2)CC1,5.84% [at 5 µM]
7,COc1ccc(C(=O)Nc2ccc3c(c2)CCC(=O)N3C)c(C)c1,42.4%
8,N#C[C@H]1[C@H](c2ccc(C#Cc3ccccc3F)cc2)[C@@H](CO)N1C(=O)c1cccnc1,-13.1% [at 2.35 µM]
9,COc1cccc(C#Cc2ccc([C@H]3[C@@H](C#N)N(C(=O)c4ccccn4)[C@@H]3CO)cc2)c1,11.2% [at 10 µM]
10,CCOC(=O)C1CCC(CNC(=O)Nc2ccc(-c3nc(-c4ccccc4)co3)cc2)CC1 (stereo unspecified),-11.7% [at 5 µM]
11,N#CCSC1=Nc2ccccc2C2=NC(CC(=O)NCc3ccc(F)cc3)C(=O)N12 (stereo unspecified),44.3%
12,Cc1cccc(CNC2=NCCNC23CCN(S(=O)(=O)c2ccc4c(c2)CCCC4)CC3)c1,20.3% [at 10 µM]
13,COc1ccc(CNC2=NCCNC23CCN(S(=O)(=O)c2ccc4c(c2)CCCC4)CC3)cc1,-31.9%
14,O=S(=O)(c1ccc2c(c1)CCCC2)N1CCC2(CC1)NCCN=C2NCc1cc(F)cc(F)c1,16.7%
15,Cc1nc(-c2ccc(F)cc2)sc1-c1ccc(SCc2cccc3ccccc23)nn1,-8.89% [at 10 µM]
16,COc1ccccc1-c1nc(C)c(-c2ccc(SCc3cc(C)ccc3C)nn2)s1,-11.2% [at 0.35 µM]
17,Cc1ccc(-c2coc(-c3ccc(NC(=O)C4CCCCC4)cc3)n2)c(C)c1,-13.8%
18,Cc1oc(-c2cccc(Cl)c2)nc1Cn1nnc(-c2nc(-c3ccncc3)no2)c1C,-5.43% [at 1.35 µM]
19,COc1ccc(-c2nc(Nc3cccc(SC)c3)c3ccccc3n2)cc1,8.11% [at 0.35 µM]
20,COC(=O)c1ccc(NC(=O)Nc2ccc(-c3nc(-c4cc(C)ccc4C)co3)cc2)cc1,-6.97% [at 0.68 µM]
21,COc1ccc2c(c1)NC1(CCN(C(=O)Cc3ccc(F)cc3)CC1)c1cccn1-2,12.9% [at 0.35 µM]
22,CCn1cc(NC(=O)c2cccc(CN3C[C@@H](C)O[C@@H](C)C3)c2)nn1,30.6%
23,CC(C)CN(C[C@@H](O)[C@H](Cc1ccccc1)NC(=O)O[C@H]1CO[C@H]2OCC[C@H]21)S(=O)(=O)c1ccc(N)cc1,7.57%

# Source: PubChem BioAssay AID1259418 (Broad Institute, 2018)
